Laboratory results taken from PubChem BioAssay AID1159580 (chemical genetic matrix, 2015).
About 2,000 (36%) of roughly 5,500 compounds were called active. About 18% were inconclusive and are not listed. Some of the results follow. Unmarked numbers belong to inactive results. Cut-off read from the data, not from the text of the source: active = normalized growth mostly below about 0.91 (no sharp cut-off); inconclusive = no clear call, values can overlap the other calls; inactive = mostly above about 0.92.

Test: chemical genetic growth profiling, strain panel (AID 1159580);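 note: tested at 20 µM; growth read once vehicle control cultures reached saturation at 30 °C; 1 = growth at the plate median or of vehicle wells; lower values mean less growth of the strain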
Conditions: S. cerevisiae deletion strains, growth OD
[1] = locus YHR030C, strain SLT2, stronger effect = lower value
[2] = locus YHR079C, strain IRE1, stronger effect = lower value
[3] = locus YJL095W, strain BCK1, stronger effect = lower value
[4] = locus YJR066W, strain TOR1, stronger effect = lower value
[5] = locus YLR113W, strain HOG1, stronger effect = lower value
[6] = locus YNL183C, strain NPR1, stronger effect = lower value
[7] = locus YOR231W, strain MKK1, stronger effect = lower value
[8] = locus YPL256C, strain CLN2, stronger effect = lower value

Cc1cc2nc3c(=O)[nH]c(=O)nc-3n(CC(O)C(O)C(O)CO)c2cc1C (configuration not stated)
normalized growth (locus YAL021C, strain ccr4, stronger effect = lower value): 0.995
normalized growth (locus YAL026C, strain drs2, stronger effect = lower value): 0.981
normalized growth (locus YAL030W, strain snc1, stronger effect = lower value): 0.944
normalized growth (locus YBL061C, strain skt5, stronger effect = lower value): 0.988
normalized growth (locus YBR009C, strain hhf1, stronger effect = lower value): 0.954
normalized growth (locus YBR023C, strain chs3, stronger effect = lower value): 1.01
normalized growth (locus YBR171W, strain sec66, stronger effect = lower value): 0.962
normalized growth (locus YBR231C, strain swc5, stronger effect = lower value): 1.01
normalized growth (locus YBR279W, strain paf1, stronger effect = lower value): 1
normalized growth (locus YCL011C, strain gbp2, stronger effect = lower value): 0.987
normalized growth (locus YCL016C, strain dcc1, stronger effect = lower value): 1.05
normalized growth (locus YCL069W, strain vba3, stronger effect = lower value): 0.959
normalized growth (locus YCR088W, strain abp1, stronger effect = lower value): 0.974
normalized growth (locus YDL005C, strain med2, stronger effect = lower value): 0.99
normalized growth (locus YDL040C, strain nat1, stronger effect = lower value): 0.982
normalized growth (locus YDR001C, strain nth1, stronger effect = lower value): 0.982
normalized growth (locus YDR069C, strain doa4, stronger effect = lower value): 0.964
normalized growth (locus YDR137W, strain rgp1, stronger effect = lower value): 1.05
normalized growth (locus YDR159W, strain sac3, stronger effect = lower value): 0.9
normalized growth (locus YDR195W, strain ref2): 1.01
normalized growth (locus YDR297W, strain sur2, stronger effect = lower value): 0.955
normalized growth (locus YDR334W, strain swr1, stronger effect = lower value): 0.932
normalized growth (locus YDR335W, strain msn5, stronger effect = lower value): 1.02
normalized growth (locus YDR392W, strain spt3, stronger effect = lower value): 0.91
normalized growth (locus YEL003W, strain gim4, stronger effect = lower value): 0.907 (active)
normalized growth (locus YEL037C, strain rad23, stronger effect = lower value): 0.974
normalized growth (locus YEL061C, strain CIN8 (second series), stronger effect = lower value): 0.962
normalized growth (locus YER015W, strain faa2, stronger effect = lower value): 0.97
normalized growth (locus YER016W, strain bim1, stronger effect = lower value): 0.994
normalized growth (locus YER111C, strain swi4, stronger effect = lower value): 1
normalized growth (locus YER155C, strain BEM2 (second series), stronger effect = lower value): 0.912
normalized growth (locus YFR010W, strain ubp6, stronger effect = lower value): 0.91
normalized growth (locus YGL167C, strain pmr1, stronger effect = lower value): 0.958
normalized growth (locus YGL173C, strain kem1, stronger effect = lower value): 0.974
normalized growth (locus YGL227W, strain vid30, stronger effect = lower value): 0.98
normalized growth (locus YGL240W, strain doc1, stronger effect = lower value): 0.927
normalized growth (locus YGL253W, strain hxk2, stronger effect = lower value): 1.01
normalized growth (locus YHR013C, strain ard1, stronger effect = lower value): 0.992
normalized growth (locus YHR027C, strain rpn1, stronger effect = lower value): 0.959
normalized growth [1]: 0.959
normalized growth [2]: 0.968
normalized growth (locus YHR142W, strain chs7, stronger effect = lower value): 1.01
normalized growth (locus YJL092W, strain hpr5, stronger effect = lower value): 0.98
normalized growth (locus YJL095W, strain BCK1 (second series), stronger effect = lower value): 0.985
normalized growth [3]: 0.966
normalized growth (locus YJL115W, strain asf1, stronger effect = lower value): 0.969
normalized growth (locus YJL129C, strain trk1, stronger effect = lower value): 0.996
normalized growth (locus YJL154C, strain vps35, stronger effect = lower value): 0.967
normalized growth (locus YJL164C, strain tpk1, stronger effect = lower value): 0.924
normalized growth (locus YJL166W, strain qcr8, stronger effect = lower value): 0.94
normalized growth (locus YJL187C, strain SWE1, stronger effect = lower value): 0.974
normalized growth [4]: 0.926
normalized growth (locus YKL160W, strain elf1, stronger effect = lower value): 1.03
normalized growth (locus YKR026C, strain gcn3, stronger effect = lower value): 0.982
normalized growth (locus YKR091W, strain srl3, stronger effect = lower value): 0.985
normalized growth (locus YLL001W, strain dnm1, stronger effect = lower value): 0.95
normalized growth (locus YLL026W, stronger effect = lower value): 0.973
normalized growth (locus YLL041C, strain sdh2, stronger effect = lower value): 1
normalized growth (locus YLR027C, strain aat2, stronger effect = lower value): 0.98
normalized growth [5]: 0.957
normalized growth (locus YLR221C, strain rsa3, stronger effect = lower value): 0.937
normalized growth (locus YLR258W, strain gsy2, stronger effect = lower value): 1
normalized growth (locus YLR262C, strain YPT6 (second series), stronger effect = lower value): 0.988
normalized growth (locus YLR320W, strain mms22, stronger effect = lower value): 0.956
normalized growth (locus YLR342W, strain FKS1, stronger effect = lower value): 0.964
normalized growth (locus YLR357W, strain rsc2, stronger effect = lower value): 0.9
normalized growth (locus YLR370C, strain arc18, stronger effect = lower value): 1.01
normalized growth (locus YLR384C, strain iki3, stronger effect = lower value): 1.01
normalized growth (locus YML120C, strain ndi1, stronger effect = lower value): 0.918
normalized growth (locus YMR058W, strain fet3, stronger effect = lower value): 0.941
normalized growth (locus YMR125W, strain sto1, stronger effect = lower value): 0.985
normalized growth (locus YMR129W, stronger effect = lower value): 1
normalized growth (locus YMR205C, strain PFK2, stronger effect = lower value): 1
normalized growth (locus YMR231W, strain pep5, stronger effect = lower value): 0.968
normalized growth (locus YNL071W, strain lat1, stronger effect = lower value): 0.972
normalized growth [6]: 0.933
normalized growth (locus YNL209W, strain ssb2, stronger effect = lower value): 1
normalized growth (locus YNL248C, strain rpa49, stronger effect = lower value): 0.997
normalized growth (locus YNL322C, strain KRE1 (second series), stronger effect = lower value): 0.996
normalized growth (locus YNR049C, strain mso1, stronger effect = lower value): 0.994
normalized growth (locus YOR001W, strain rrp6, stronger effect = lower value): 0.908
normalized growth (locus YOR070C, strain gyp1, stronger effect = lower value): 0.984
normalized growth (locus YOR080W, strain dia2, stronger effect = lower value): 0.989
normalized growth (locus YOR083W, strain WHI5, stronger effect = lower value): 0.951
normalized growth (locus YOR106W, strain vam3, stronger effect = lower value): 0.96
normalized growth [7]: 0.966
normalized growth (locus YOR265W, strain rbl2, stronger effect = lower value): 0.973
normalized growth (locus YOR270C, strain vph1, stronger effect = lower value): 0.965
normalized growth (locus YOR290C, strain snf2, stronger effect = lower value): 1.01
normalized growth (locus YPL051W, strain arl3, stronger effect = lower value): 1.01
normalized growth (locus YPL078C, strain atp4, stronger effect = lower value): 1.02
normalized growth (locus YPL106C, strain sse1, stronger effect = lower value): 0.951
normalized growth (locus YPL240C, strain hsp82, stronger effect = lower value): 0.996
normalized growth [8]: 0.98

Cc1cc2nc3c(=O)[nH]c(=O)nc-3n(C[C@@H](O)[C@@H](O)[C@@H](O)COP(=O)(O)O)c2cc1C
normalized growth [1]: 1.04
normalized growth [2]: 1.04
normalized growth [3]: 1.03
normalized growth [4]: 0.966
normalized growth [5]: 1.03
normalized growth [6]: 0.97
normalized growth [7]: 1.04
normalized growth [8]: 1.04
